Most compounds without a hit are left out; they make up all but 21% or so of the library.
NS1 function inh – influenza NS1 inhibition | AID 2326 | Potency, µM (series often up to 46.1 µM), without a hit: top-dose activity, positive = more growth | 0.4% of 270,000 active; calls by dose curve; also: potency is read from the fitted curve at half-maximal effect; actives are rising curves; nearly all actives have a fitted effect of over 50% in size
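S. cerevisiae expressing influenza A NS1, grown in glucose, washed, then diluted 1:100 into pH 6.0 -URA galactose medium with 23 nl compound. Growth recovery read as OD600; NS1-free strain serves as control.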
Pf growth 48h – P. falciparum growth inhibition at 48 hours (one generation). AID 504832. Potency, µM (series often up to 28.7 µM), for inactives: at the highest dose activity change, negative = inhibition, hits mostly inhibitors. 5.9% of 310,000 active. P. falciparum luciferase growth in erythrocytes, 48 h; also: potency is read from the fitted curve at half-maximal effect; % is scaled to controls: 0 for no effect and ±100 for the full control effect
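Erythrocytes infected with P. falciparum carrying an integrated firefly luciferase reporter (2% hematocrit, 0.1% parasitemia final) were exposed to compounds in RPMI 1640 with 0.5% Albumax at 37 C, 5% CO2. Growth inhibition was scored as reduced luminescence.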
CHX counter – counter-screen hit for Shiga toxin inhibitors, cycloheximide. max response, %. cell reporter, cycloheximide protein synthesis inhibition counterscreen. 12% of 300,000 active; in the data active = max response mostly above about 13%, no sharp cut-off; inactive = mostly below about 14%; also: read at 38.3 µM for the half of the compounds with a filed dose; 0% is about no effect
Shiga inhibitor – Shiga toxin inhibition. AID 2315. inhibition, % at 38.7 µM. 9.2% of 290,000 active. Vero cells, Shiga toxin protein synthesis inhibition reporter; in the data active = inhibition mostly above about 28%, no sharp cut-off; inactive = mostly below about 43%; also: 0% is about no effect
FBPA Giardia inh – inhibitors of Giardia lamblia fructose-1,6-bisphosphate aldolase | purified Giardia FBPA | Potency, µM (highest dose often 59.6 µM), for the others: at the top dose activity, negative = inhibition, most hits filed as inhibitors | 0.71% of 290,000 active | AID 2451; also: potency is read from the fitted curve at half-maximal effect; % is scaled to controls: 0 for no effect and ±100 for the full control effect; nearly all actives have a fitted effect of over 55% in size
Target sequence (A8B2U2 whole entry, looked up): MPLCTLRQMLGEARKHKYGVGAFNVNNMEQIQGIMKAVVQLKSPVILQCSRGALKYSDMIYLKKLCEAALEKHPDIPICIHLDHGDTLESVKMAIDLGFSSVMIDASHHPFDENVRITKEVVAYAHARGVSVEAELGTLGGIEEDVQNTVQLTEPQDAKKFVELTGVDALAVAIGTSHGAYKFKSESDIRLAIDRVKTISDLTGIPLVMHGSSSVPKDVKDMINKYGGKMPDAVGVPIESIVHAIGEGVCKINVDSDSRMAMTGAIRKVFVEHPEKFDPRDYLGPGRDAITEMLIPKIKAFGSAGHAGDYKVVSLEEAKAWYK
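40 nM FBPA preincubated 10 min at RT with compound (up to 57.5 uM final), then substrate plus GAPDH/TPI/NAD/arsenate coupling and diaphorase/resazurin added. Fluorescence read after 20 min at RT, 525/598 nm.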
Pf growth 96h – inhibits malaria parasite growth, 96 h. Potency, µM (doses to about 28.7 µM), inactives show top-dose activity change, negative = inhibition, hits mostly inhibitors. 6.9% of 320,000 active. P. falciparum luciferase reporter growth, 96 h; also: potency is read from the fitted curve at half-maximal effect; % is scaled to controls: 0 for no effect and ±100 for the full control effect
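Erythrocytes infected with luciferase-expressing P. falciparum were dispensed at 2% hematocrit and 0.05% parasitemia (final), then incubated with compounds 96 hours at 37 C in 5% CO2. Luminescence after detection reagent addition reported growth.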
An asterisk follows results filed as active; i = inactive; ? = inconclusive; nt = no result shown; [ ] = dose if it differs, or a comment. Unless noted, calls follow the shape of the dose curve; as a rule, active = well fitted curve in the direction sought with a large enough effect; inconclusive = small, poorly fitted or top-dose-only effect, or another doubt; inactive = no such curve, though single readings can be large; an effect the other way counts as inactive or inconclusive.

SMILES | NS1 function inh | Pf growth 48h | CHX counter | Shiga inhibitor | FBPA Giardia inh | Pf growth 96h
COc1cccc(C(=O)Nc2ccc3[nH]ncc3c2)c1 | 0% | 170% | 24* | 23 | -3% | ?
CCC(C)(C)n1nnnc1C(c1ccc2ncccc2c1)N1CCCC(C)C1 (stereo not given) | -16% | ? | 0 | 2 | 9% | 10µM*
CC(C)C(c1nnnn1CC1CCCO1)N1CCN(C2CCCC2)CC1 (stereo not given) | -15% | 6% | -5 | -12 | 1% | 13µM*
CC(C)C(=O)O/N=C(\N)c1ccccn1 | 28% | 23% | 8 | 22 | 0% | 44%
Nc1ccccc1NC(=O)c1ccccc1N | -7% | 60% | 36* | 30* | 4%[12.9 µM] | 46%
COc1ccc(OC)c(/C=C2\S/C(=N/NC(=O)c3ccc4ccccc4c3)NC2=O)c1 | 8% | 7% | 1 | -6 | ? | 6.6µM*
CC1(C)CC(CC(=O)O)(c2ccc(F)cc2)CCO1 (stereo not given) | -4% | nt | -2 | -8 | 2% | ?
CCCn1cnc2c(cnn2-c2ccc(F)cc2)c1=O | -1% | 298% | 43* | 70* | 4% | 5%
N#CCCN1CCN(C2=NC(=O)/C(=C\c3cccs3)S2)CC1 | nt | ? | 21* | 29 | 20% | 16%
COC(=O)c1ccc(CNC(=O)c2ccc(OCC(=O)N3CCOCC3)c(OC)c2)cc1 | nt | 23% | nt | nt | nt | 43%
CC(C)=CCN1CCNC(=O)C1CC(=O)NCc1nc(C)c(C)s1 (stereo not given) | 1% | 0% | -3 | -3 | -2% | 2.3µM*
O=C(c1ccc(CSc2ccc(Cl)cc2)cc1)N1CCCC1 | nt | 4%[5.75 µM] | 23 | 61* | -1% | 3%
COc1ccccc1NS(=O)(=O)c1ccc(C(=O)N2CC(C)OC(C)C2)cc1 (stereo not given) | nt | ? | nt | nt | nt | -26%
COCC(=O)Nc1nnc(C2CCCCC2)s1 | -7% | 72% | 20* | 53* | -4% | -18%
COc1cc(N2CCOCC2)ncn1 | -4% | 11% | -2 | -3 | 4% | 77%
CCCC[C@H](NC(=O)[C@@H]1CCCN1C(=O)[C@H]1CCCN1C(=O)[C@H](Cc1ccccc1)NC(=O)[C@@H](Cc1c[nH]c2ccccc12)NC(=O)[C@H](C)NC(=O)[C@H](CCCN=C(N)N)NC(=O)OC(C)(C)C)C(N)=O | nt | nt | -1 | 34 | ? | nt
CC(C)NCC(O)c1ccccc1Cl (stereo not given) | nt | 7.6µM* | nt | nt | nt | 12µM*
COc1ccc(CCN2CCCC(CN(C)Cc3cccc(OC)c3)C2)cc1 (stereo not given) | 11% | ? | 5 | -2 | 3% | ?
O=C(COc1ccc(Br)cc1CO)N1CCCc2ccccc21 | -11% | ? | 0 | -1 | 4% | ?
COc1ccc(CC(=O)OCC(=O)c2c[nH]c3ccccc23)cc1 | nt | 8.3µM* | nt | nt | nt | -112%
COc1ccc(C(=O)NCCCNC(=O)c2cccnc2)cc1Br | 4% | -6% | 7 | -2 | -3% | ?
CC(C)(C)OC(=O)n1cc(/C=N/NC(=O)c2ccco2)c2ccccc21 | 0% | -5% | 37* | 68* | 0% | -2%
CCCNC(=O)c1ccccc1NC(=O)c1cccc(-n2cnnn2)c1 | nt | ? | nt | nt | nt | -20%
NNC(=O)c1ccc(-c2ccccc2F)cc1 | 2% | -15% | 7 | 13 | -10% | ?
Cc1ccc(-c2cc(Cc3ccc(F)cc3)c(=O)[nH]n2)cc1 | -37% | 6% | 20* | 29 | 3% | 27%
SMILES | NS1 function inh | Pf growth 48h | CHX counter | Shiga inhibitor | FBPA Giardia inh | Pf growth 96h
Cc1cccc(C)c1NC(=O)CC12CCCN1CCC2 | nt | -9% | nt | nt | nt | 6µM*
C=CCC1(c2ccccc2)Oc2ccc(C)cc2-c2nc3cc(Cl)c(Cl)cc3nc21 (stereo not given) | nt | nt | nt | nt | -4%[12.9 µM] | nt
CCOc1ccc(NC(=O)C2=NN(c3ccccc3)C(=O)CC2)cc1S(=O)(=O)N1CCCCC1 | nt | 12µM* | nt | nt | nt | ?
COc1cc2c(cc1OC)C(NNC(=O)c1ccc(Br)o1)=NC(C)(C)C2 | -24% | ? | -7 | -5 | nt | ?
CC(=O)NC12CC3CC(C1)CC(C(=O)N1CCN(S(=O)(=O)c4cccc(C(F)(F)F)c4)CC1)(C3)C2 | nt | 13µM* | nt | nt | nt | ?
O=C(Nc1ccc(-n2cccc2)cc1)C1CC1 | nt | 12µM* | 23* | 17 | -3% | -23%
CCN(CC)C(=O)Cn1c(C)c(/C=C/c2cc[n+](C)cc2)c2ccccc21 | 0% | 1.7µM* | 2 | -12 | -1% | ?
CC(C)CNC(=O)COC(=O)c1ccc(F)cc1Cl | nt | 14% | 28* | 52* | 0% | 17%
O=C(c1ccc2c(c1)N(Cc1cccc(Cl)c1)C(=O)c1ccccc1S2(=O)=O)N1CCN(c2ccccn2)CC1 | nt | ? | -4 | 19 | -2% | 26%
O=C(C[N+]12CCC(CC1)C(C(O)(c1ccccc1)c1ccccc1)C2)c1ccc(Br)cc1 (stereo not given) | 7% | ? | -4 | -4 | 3% | 8.3µM*
CC(=O)c1cccc(OCc2cc(C(=O)NC3CCN(Cc4ccccc4)CC3)no2)c1 | -7% | -30% | -3 | -8 | nt | 12µM*
COc1cccc(OCc2cc(C(=O)N(C)Cc3nccn3C)no2)c1 | 2% | 18% | 53* | 136* | -15% | 15%
c1ccc(-c2cn3nc(-c4ccccc4)c(-c4ccccc4)nc3n2)cc1 | 0% | 0% | 3 | 26 | 5% | -1%
O=C1C(=O)c2ncccc2-c2cccnc21 | nt | 0.67µM* | nt | nt | nt | -23%
CC(C)CCn1c(C(C)O)nc2ccccc21 (stereo not given) | -1% | 4% | 18 | 3 | 2% | nt
NS(=O)(=O)c1ccc(CCNC(=O)Cc2ccc(S(=O)(=O)N3CCOCC3)s2)cc1 | nt | ? | nt | nt | nt | -9%
CC1CCN(S(=O)(=O)c2ccc3c(c2)N(C)C(=O)CC(=O)N3C)CC1 | 11% | -4% | -2 | 11 | 2% | 21%
CC(=O)c1ccc(N=Nc2ccc(C)cc2)cc1 | nt | i | 22* | 41* | 5% | 172%

Assay outcomes as filed in PubChem.
